Compounds with a hit are over-represented: about 7.9% of the library has one in this group of screens.
Cav3 T inh: blocks human Cav3.2 T-type calcium channel; O95180; Cav3.2-expressing cells, Fluo-4 calcium fluorescence FDSS; active compounds read low; B-score at 10 µM; 100,000 tested, 4% active;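 active = single-dose well whose peak fluorescence ratio is a statistical outlier from its plate by either plate-standardised score or position-corrected B-score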
Target sequence (O95180 whole entry, looked up): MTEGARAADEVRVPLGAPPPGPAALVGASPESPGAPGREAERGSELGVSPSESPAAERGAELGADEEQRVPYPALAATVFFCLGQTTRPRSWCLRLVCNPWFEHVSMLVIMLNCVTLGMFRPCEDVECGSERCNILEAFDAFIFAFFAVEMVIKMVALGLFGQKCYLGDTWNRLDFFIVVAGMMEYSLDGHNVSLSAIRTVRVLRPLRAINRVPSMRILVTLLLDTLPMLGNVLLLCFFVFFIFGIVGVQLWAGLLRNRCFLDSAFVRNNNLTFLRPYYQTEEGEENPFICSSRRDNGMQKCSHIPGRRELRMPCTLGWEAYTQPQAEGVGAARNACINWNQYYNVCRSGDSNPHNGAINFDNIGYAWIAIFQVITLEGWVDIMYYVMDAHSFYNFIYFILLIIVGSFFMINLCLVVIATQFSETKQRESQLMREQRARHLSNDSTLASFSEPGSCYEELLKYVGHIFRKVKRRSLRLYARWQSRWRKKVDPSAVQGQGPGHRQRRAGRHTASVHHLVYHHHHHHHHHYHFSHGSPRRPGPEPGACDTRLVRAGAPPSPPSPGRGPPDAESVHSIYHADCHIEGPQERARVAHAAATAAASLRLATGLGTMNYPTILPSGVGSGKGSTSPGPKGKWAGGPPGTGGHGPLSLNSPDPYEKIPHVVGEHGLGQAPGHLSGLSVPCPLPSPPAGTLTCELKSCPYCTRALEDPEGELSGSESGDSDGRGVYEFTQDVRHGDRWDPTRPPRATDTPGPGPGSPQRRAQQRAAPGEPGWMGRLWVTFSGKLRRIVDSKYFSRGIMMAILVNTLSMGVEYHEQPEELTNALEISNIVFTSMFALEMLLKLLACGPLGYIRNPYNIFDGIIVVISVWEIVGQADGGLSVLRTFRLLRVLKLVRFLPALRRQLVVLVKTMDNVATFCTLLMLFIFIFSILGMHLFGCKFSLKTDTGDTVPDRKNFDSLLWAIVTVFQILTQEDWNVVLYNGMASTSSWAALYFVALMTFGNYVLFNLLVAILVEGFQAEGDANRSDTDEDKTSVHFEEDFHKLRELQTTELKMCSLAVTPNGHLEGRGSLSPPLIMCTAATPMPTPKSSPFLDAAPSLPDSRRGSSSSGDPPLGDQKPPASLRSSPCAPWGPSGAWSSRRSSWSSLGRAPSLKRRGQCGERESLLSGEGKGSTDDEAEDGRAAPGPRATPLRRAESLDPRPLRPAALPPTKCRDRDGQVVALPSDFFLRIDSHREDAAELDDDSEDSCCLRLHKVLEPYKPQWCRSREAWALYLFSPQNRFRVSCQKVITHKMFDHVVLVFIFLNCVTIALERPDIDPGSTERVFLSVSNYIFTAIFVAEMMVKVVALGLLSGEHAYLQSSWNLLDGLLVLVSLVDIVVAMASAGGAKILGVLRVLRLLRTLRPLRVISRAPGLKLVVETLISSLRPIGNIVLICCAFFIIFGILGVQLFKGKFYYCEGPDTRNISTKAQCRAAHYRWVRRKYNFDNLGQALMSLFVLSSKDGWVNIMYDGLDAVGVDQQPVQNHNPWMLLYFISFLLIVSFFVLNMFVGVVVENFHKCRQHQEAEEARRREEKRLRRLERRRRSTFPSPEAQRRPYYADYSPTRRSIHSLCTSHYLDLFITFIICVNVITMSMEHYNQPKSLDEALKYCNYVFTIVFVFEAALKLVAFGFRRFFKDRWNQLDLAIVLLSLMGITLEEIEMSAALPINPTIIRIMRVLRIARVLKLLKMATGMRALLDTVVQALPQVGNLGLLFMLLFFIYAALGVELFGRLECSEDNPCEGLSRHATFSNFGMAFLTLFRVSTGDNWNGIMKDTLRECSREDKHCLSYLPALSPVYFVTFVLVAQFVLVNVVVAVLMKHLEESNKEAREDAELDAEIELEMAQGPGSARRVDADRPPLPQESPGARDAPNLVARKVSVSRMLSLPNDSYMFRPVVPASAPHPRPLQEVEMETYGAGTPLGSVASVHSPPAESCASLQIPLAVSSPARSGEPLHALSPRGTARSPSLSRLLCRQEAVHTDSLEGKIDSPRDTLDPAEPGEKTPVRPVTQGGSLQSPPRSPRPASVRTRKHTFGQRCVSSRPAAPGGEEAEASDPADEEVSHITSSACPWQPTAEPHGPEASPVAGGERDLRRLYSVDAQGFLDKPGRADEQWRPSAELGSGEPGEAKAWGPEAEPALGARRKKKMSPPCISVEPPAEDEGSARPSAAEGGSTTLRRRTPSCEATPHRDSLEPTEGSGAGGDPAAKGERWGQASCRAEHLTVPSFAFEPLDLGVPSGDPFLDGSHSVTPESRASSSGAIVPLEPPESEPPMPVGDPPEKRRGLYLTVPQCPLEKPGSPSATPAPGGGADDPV
PLAP act: activators of human placental alkaline phosphatase; P05187; purified PLAP enzyme, luminescent substrate read-out; active compounds read high; activation fold at 20 µM; 96,000 tested, 1.2% active; AID 696; in the data active = activation fold above about 2
M1 antagonist: blocks the rat M1 muscarinic receptor response to acetylcholine; B-score at 10 µM; CHO-M1 cells, Fluo-4 calcium, ACh EC80 antagonist mode; active compounds read low; AID 628; P08482; 64,000 tested, 3.4% active;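 active = calcium fluorescence response, raw or row-and-column corrected B-score, differing from the plate sample mean either way at a set confidence level, mostly lower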
HER2 expr 66K: inhibitors of human Her2 kinase expression | SKBR-3 HER2 protein level, AlphaScreen, 18-24 h; active compounds read low | HER2 level % of control, % at 10 µM | 65,000 tested, 0.69% active | AID 645;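 active = HER2 level under 5% of the carrier-only control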;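 also: 100% = DMSO carrier and 0% = 500 nM PU-H71 HSP90 inhibitor; lower value means stronger loss of Her2 protein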
M1 agonist: agonists of M1 muscarinic receptor; CHO-M1 cells, Fluo-4 calcium fluorescence, agonist mode; active compounds read high; B-score at 10 µM; 64,000 tested, 3% active; AID 626;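 active = fluorescence rise, raw or as B-score row- and column-corrected plate score, outside the 99.7% band of its plate's samples, either direction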
* hit, by the source's call; x = no result shown.

SMILES	Cav3 T inh	PLAP act	M1 antagonist	HER2 expr 66K	M1 agonist
c1ccc(CNc2ncnc3nc[nH]c23)cc1	0.211	2*	x	x	x
Cc1ccc(NC2=NCC(=O)N2c2ccc3c(c2)OCCO3)c(C)c1	0.103	x	-0.0458	109.2	0.436
CSCCC(C(=O)Nc1ccc2c(c1)OCO2)N1C(=O)c2ccccc2C1=O (stereo not given)	-0.218	0.9	0.204	103.3	0.845
C[C@H](C(=O)C=[N+]=[N-])N1C(=O)c2ccccc2C1=O	-0.867	0.8	-0.109	90.4	0.000525
O=C(Nc1ccc(Cc2ccncc2)cc1)c1ccco1	0.176	0.7	-0.954	116.9	-0.392
Cc1ccc(SCc2[nH]nc3c2C2(C(=O)N(C)c4ccccc42)C(C#N)=C(N)O3)cc1 (stereo not given)	-0.493	2*	1.85	54.7	-0.0374
COc1ccc(N2CCN(C(=O)CSc3nnc(CNc4ccccc4)o3)CC2)cc1	0.0314	x	-0.31	96.2	-2.5*
Cc1ccc(/C=C/C2=Cc3c(sc(NC(=O)CSc4n[nH]c(N)n4)c3C#N)C(C)(C)C2)o1	0.992	1.6	-0.0442	-1.5*	-2.18
Cc1cccc(Nc2nnc(SCc3cn4ccsc4n3)s2)c1	-0.658	2.1*	0.0914	59.0	1.69
CC(C)CCSc1nc(N2CCOCC2)c2c(c1C#N)CC(C)(C)OC2	-3.8*	1.3	1.21	115.6	-0.922
CCc1ccc2[nH]c(=O)c(CN(Cc3ccc4c(c3)OCO4)C(=O)c3ccco3)cc2c1	-3.29*	1	-0.223	56.9	1.18
CN1/C(=C\C=Nc2ccc3ccccc3c2)C(C)(C)c2ccccc21	-9.43*	1.1	x	x	x
O=C1C2C3C=CC(C3)C2C(=O)N1/N=C/c1cc(Br)cc([N+](=O)[O-])c1O (stereo not given)	-2.54	0.9	x	x	x
Cc1ccc(-c2nnn(CC(=O)N(c3ccccc3F)C(CC(C)C)C(=O)NCC3CCCO3)n2)cc1 (stereo not given)	-4.43*	1.4	x	x	x
CCn1c(CNc2ccc(Cl)cc2)nnc1SCC(=O)OC1CCCCC1	-8.44*	x	x	x	x
O=C(NC(=S)NNC(=O)c1cccs1)c1ccc(Br)o1	-7.36*	1.2	x	x	x
COc1ccc(C(=O)COC(=O)C(CCCCN2C(=O)C3C4C=CC(C4)C3C2=O)N2C(=O)C3C4C=CC(C4)C3C2=O)cc1 (stereo not given)	-3.68*	x	x	x	x
COc1ccc(O)c(C(=O)c2cc(C#N)c(=O)n(-c3c(C)n(C)n(-c4ccccc4)c3=O)c2)c1	-0.604	1	-0.736	82.1	5.84*
O=c1oc(-c2cccc(S(=O)(=O)N3CCOCC3)c2)nc2ccccc12	1.2	1.2	0.13	59.0	-0.128
COc1cc(-c2nc(-c3ccc(NC(=O)c4ccc5c(c4)OCO5)cc3)no2)cc(OC)c1OC	-0.0229	1	0.18	-3.3*	-0.219
O=C(c1cccc(S(=O)(=O)N2CCCCC2)c1)N1CCN(S(=O)(=O)c2ccc(F)cc2)CC1	x	1.2	x	x	x
Cc1cc(C)nc(NS(=O)(=O)c2ccc(NC(=O)c3ccc(S(=O)(=O)N4CCOCC4)cc3)cc2)n1	0.886	1.3	x	x	x
CCNC(=S)NNC(=O)c1ccc(OC(F)F)cc1	0.173	2.3*	x	x	x
C=CCn1c(C)nc2c(c1=O)c1nc3ccccc3nc1n2-c1ccc(C)cc1	x	x	0.232	118.8	-0.785
CCCNC(=S)Nc1ccc(Oc2ccccc2)cc1	-1.09	0.8	x	x	x
SMILES	Cav3 T inh	PLAP act	M1 antagonist	HER2 expr 66K	M1 agonist
c1ccc(Nc2nc(-c3cccs3)cs2)nc1	-4.99*	x	-0.000822	58.6	0.079
CCCCOCCCNC(=O)CN1C(=O)c2ccccc2C1=O	0.873	1.1	0.0676	-20.6*	0.0435
Cc1ccc(O)c(-c2cc(-c3ccccc3C)[nH]n2)c1	-3.02	1.6	0.632	7.1	-0.493
CCC(C)(C)n1nnnc1C(c1cc2ccc(OC)cc2[nH]c1=O)N1CCc2ccccc21 (stereo not given)	-3.89*	1.5	-0.46	55.4	1.43
CCOC(=O)COc1ccc2c(c1)C(=O)CC1(CCN(C(C)=O)CC1)O2	1.03	1.1	0.0653	95.5	-0.251
O=c1c2cc(Cl)ccc2nc2ccc(N3CCCC3)nn12	x	x	0.134	90.2	-0.577
CCCOCCOC(=O)c1[nH]c2c(c1C)C(=O)CC(c1cc(OC)ccc1OC)C2 (stereo not given)	-5.29*	x	1.05	35.9	0.199
c1ccc(-c2ccc(-c3cnc4n3CCCCC4)cc2)cc1	-0.657	1.7	x	x	x
CC(=O)Nc1nonc1NC(C)=O	0.12	1.9	0.00659	88.8	-0.123
Cc1cc(C)c2c3c(sc2n1)C(=O)N(Cc1ccccc1)CC(=O)N3	0.467	1.1	x	x	x
O=C(NCCCN1CCc2ccccc2C1)Nc1ccc(Br)cc1	-2.75	2.3*	x	x	x
Cc1ccc(C2=NC(C)(C)N=C2SCC(=O)Nc2ccc(Cl)cc2)cc1	-4.71*	1.6	x	x	x
COc1ccc(-c2nnc(SCc3nnc(-c4ccc(Cl)cc4)o3)n2-c2ccccc2)cc1	-8.43*	1.3	-0.00768	73.1	-1.48
Cc1cc(C)cc(NC(=O)Cn2c(=O)oc3cc(S(=O)(=O)N4CC(C)CC(C)C4)ccc32)c1 (stereo not given)	-4.28*	1.5	x	x	x
CCN(CC)c1ccc(NC(=O)CN2CCN(c3nc(C)cc(C)n3)CC2)cc1	-4.21*	1.4	-1.11	118.8	-0.218
NC(=O)C1CCN(C(c2ccccc2Cl)c2nnnn2Cc2ccc3c(c2)OCO3)CC1 (stereo not given)	0.874	1.7	-0.65	103.4	-1.57
Cc1ccc(-c2noc(CCC(=O)N3CCN(c4cccc(C(F)(F)F)c4)CC3)n2)cc1	x	1	-0.0393	99.4	0.229
Cc1ccc(CNC(=O)Cn2cccc2C(=O)c2ccccc2)cc1	-4.89*	0.9	x	x	x
CCOc1cc(S(=O)(=O)N2CCCCCC2)ccc1F	-1.66	0.8	x	x	x
Nc1ccc(S(=O)(=O)NNC(=O)C(=O)NNc2ccccn2)cc1	x	1.7	x	x	x
Cc1ccc(Nc2nc(C(=O)NCc3ccco3)cs2)cc1	-1.5	0.8	-1.76	82.1	-0.124
CCOC(=O)N1CCN(C(=O)c2ccc3c(=O)n(Cc4ccccc4OC)c(=S)[nH]c3c2)CC1	-1.2	1.4	x	x	x
Cn1ccnc1SCC(=O)N(C1CCCCC1)C1CCCCC1	-0.725	0.9	-1.07	98.4	1.03
COC1(OC)N=C(N)C2(C#N)C(c3ccccc3)NC(C)=CC12C#N (stereo not given)	0.481	1	x	x	x
CSc1nnc(-c2sccc2OCc2ccc(C)cc2)n1C	-0.16	0.9	x	x	x
SMILES	Cav3 T inh	PLAP act	M1 antagonist	HER2 expr 66K	M1 agonist
Cc1ccnc(NC(=O)CCC(=O)N(CC(=O)NC2CCCCC2)c2cccc(C)c2C)c1	-6.42*	1.1	-0.0769	65.9	-0.719
CCC(C)(C)NC(=O)C(c1ccc(F)cc1)N(Cc1ccco1)C(=O)c1cnccn1 (stereo not given)	-0.338	1.6	0.0208	148.3	-0.631
COc1ccc(-n2c(COc3ccc(C)cc3)nnc2SCc2ccc(C#N)cc2)cc1	-2.63	1.1	x	x	x
CCCCn1nnc(NC(=O)Cc2ccc(Cl)cc2)n1	-1.54	1.1	-0.377	77.1	1.61
Cc1ccc2[nH]c3c(N4CCN(Cc5ccccc5)CC4)ncnc3c2c1	-3.91	2*	-1.66	73.4	5.63
CC(C)c1noc2ncc(C(=O)c3cc(Cl)cc(Cl)c3O)cc12	-6.53*	1.2	x	x	x
Cn1c(NCc2cc(Br)ccc2O)nc2ccccc21	-0.795	1.2	0.419	192.5	-0.291

Source: PubChem BioAssay (several laboratories)
